Laboratory results taken from the OligoGym collection.

What follows are sequences tested against NARF (assay: pooled miR-30 sensor sort-seq; sequence = guide strand). Details: shRNA.
Note: reference of the scale not given here.

Row | Sequence | sensor-assay potency score (higher = more potent)
1 | TTATTTGAGCAATTTCACCTGA | 0.612
2 | ATCCTCGTTGAACAGCTCCTTG | -0.97
3 | TTTAGCAGCAAAATAAGGCAAA | -0.927

The sequences below were run against NAT8L in the same assay as above. Details: shRNA.

Row | Sequence | sensor-assay potency score (higher = more potent)
4 | TTCTCTGTCCCTTCGCTCGCTT | -0.787
5 | ATCCGCAGCAGCTCCACCGTGT | -0.56
6 | TGAGTCCACAGACATCCGCAGC | -1.61
7 | TTGGCGATGCCCTTGCCTCGGA | -0.817
8 | TAGCGGTGGTAGCGGACCTGGA | -1.68
9 | TTAACAAAATCTGAGCTGCAAG | -1.08
10 | TCTTAGGGTACAAACTACCGTT | -0.674
11 | TACAGTCTACAAAACTCCCATC | -1.25
12 | TAACTTATTAGAAAATGTGTTG | -0.872
13 | TTGTCCTCCTCGTGGGCCCGTG | -1.12
14 | TGCCTCGGAAACGTGAGTCCAC | -0.669
15 | TTGTGCACCACGGCGAACTCCA | -0.938
